Experimental data as given in PubChem BioAssay (NCATS).
Records with an inconclusive call do not appear. Unless noted, the call rests on the fitted dose curve; in most records, active means well fitted curve in either direction with a large enough effect (not every such curve was filed as active); inconclusive means small, poorly fitted or top-dose-only effect, or another doubt; inactive means flat fitted curve, though single readings scatter.

How the values were obtained:
[1] = AP1 Signaling Pathway (AID 357); settings: ME-180 AP-1-bla reporter, EGF-induced, beta-lactamase ratio, 5 h; at 17.2 µM (top of the series) unless noted; further: on the % scale 0 is the no-effect control and ±100 the full control effect
Outline: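 AP-1-bla ME-180 cells with beta-lactamase reporter under AP-1 response element, stimulated with EC50 EGF; compounds titrated, 5 hours at 37 degrees Celsius. CCF4 read at 460/530 nm ratio; positive and negative modulators judged by AC50.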

[2] = NFAT Signaling Pathway (AID 444); settings: Jurkat NFAT-bla M1, carbachol, beta-lactamase ratio, 5 h; at 17.2 µM (top of the series) unless noted;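 further: carbachol stimulus at about its EC50 of 1 µM final; on the % scale 0 is the no-effect control and ±100 the full control effect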
Outline: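 Jurkat cells with NFAT-driven β-lactamase reporter and co-expressed M1 receptor, stimulated with carbachol (final 1 uM, ~EC50), compound titration, 5 h at 37 °C. CCF4 loaded 1 h at RT; 460/530 nm ratio gave %activity and AC50.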

[3] = Stat Signaling Pathway (AID 446); settings: ME-180 SIE beta-lactamase reporter, IL-6 stimulated, 5 h; at 17.2 µM (top of the series) unless noted;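 further: ME-180 cervical cancer cells given 40 pM IL-6 alongside compound; SIE-controlled beta-lactamase reporter measured as 460/530 nm FRET emission ratio; on the % scale 0 is the no-effect control and ±100 the full control effect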
Outline: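 Screening format detects activators and inhibitors alike: ME-180 SIE-bla cells stimulated at 40 pM IL-6 for 5 hrs with compound, then dual-emission beta-lactamase read at 405 nm excitation.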

[4] = molecular target: Glucocorticoid receptor (Homo sapiens) (UniProt P04150); assay: GR-GFP Redistribution (AID 450;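 active means compounds whose dose series gives a full or clear partial fitted curve of increased nuclear translocation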; further: potency means the concentration at half of the fitted maximal effect); settings: U2OS GR-GFP nuclear translocation, laser cytometry, 2 h; series mostly up to 20.6 µM
Sequence of Glucocorticoid receptor (Homo sapiens) (P04150 whole entry, looked up): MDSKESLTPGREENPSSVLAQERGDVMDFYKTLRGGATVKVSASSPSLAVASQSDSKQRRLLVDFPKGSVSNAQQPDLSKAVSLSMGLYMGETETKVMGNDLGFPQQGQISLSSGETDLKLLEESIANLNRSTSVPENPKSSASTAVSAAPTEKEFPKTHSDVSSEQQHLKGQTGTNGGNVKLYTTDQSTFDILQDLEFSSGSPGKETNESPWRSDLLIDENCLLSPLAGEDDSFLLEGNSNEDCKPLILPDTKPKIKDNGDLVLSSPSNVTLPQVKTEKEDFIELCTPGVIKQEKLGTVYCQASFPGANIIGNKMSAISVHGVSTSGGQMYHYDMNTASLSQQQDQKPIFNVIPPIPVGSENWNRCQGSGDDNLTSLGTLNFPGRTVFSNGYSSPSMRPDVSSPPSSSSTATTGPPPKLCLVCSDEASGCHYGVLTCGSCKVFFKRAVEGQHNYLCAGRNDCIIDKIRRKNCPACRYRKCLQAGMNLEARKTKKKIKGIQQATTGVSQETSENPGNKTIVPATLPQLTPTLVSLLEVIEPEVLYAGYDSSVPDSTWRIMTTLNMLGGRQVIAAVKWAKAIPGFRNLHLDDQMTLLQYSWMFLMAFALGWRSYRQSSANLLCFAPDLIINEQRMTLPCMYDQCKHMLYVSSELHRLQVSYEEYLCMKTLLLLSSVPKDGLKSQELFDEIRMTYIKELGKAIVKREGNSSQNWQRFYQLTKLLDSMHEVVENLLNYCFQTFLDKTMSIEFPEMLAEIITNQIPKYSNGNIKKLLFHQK

Cc1cc(C)nc(N(C#N)CC(=O)N(c2ccccc2)C(C)C)n1
inactive: activity change, negative = inhibition [1] -11% | activity change, negative = inhibition [2] 4.64% | activity, negative = inhibition [3] 7.49% | Potency [4] > 20.6 µM

O=C(NC1(C(F)(F)F)C(=O)Nc2c1c(=O)[nH]c(=O)n2-c1ccccc1)c1cccnc1 (stereo not given)
inactive: activity change, negative = inhibition [1] -3.2% | activity change, negative = inhibition [2] 8.45% | activity, negative = inhibition [3] 3.92% | Potency [4] > 20.6 µM

Cn1ncc2nnn(-c3ccccc3)c(=O)c21
inactive: activity change, negative = inhibition [1] 3.86% | activity change, negative = inhibition [2] -4.96% | activity, negative = inhibition [3] 3.98% | Potency [4] > 20.6 µM

CCCCC(=O)NC(Nc1ccc(C)cn1)(C(=O)OCC)C(F)(F)F (stereo not given)
inactive: activity change, negative = inhibition [1] 6.8% | activity change, negative = inhibition [2] -3.17% | activity, negative = inhibition [3] -20.4% | Potency [4] > 20.6 µM

Cn1ncc(N=Cc2ccccc2)c1C(N)=O
inactive: activity change, negative = inhibition [1] 5.51% | activity change, negative = inhibition [2] 6.04% | activity, negative = inhibition [3] 5.52% | Potency [4] > 20.6 µM

CC(NC(=O)Nc1nccs1)(C(F)(F)F)C(F)(F)F
inactive: activity change, negative = inhibition [1] 4.62% | activity change, negative = inhibition [2] 15.9% | activity, negative = inhibition [3] 5.57% | Potency [4] > 20.6 µM

C[C@]12CC[C@@H]3c4ccc(O[C@@H]5O[C@H](C(=O)O)[C@@H](O)[C@H](O)[C@H]5O)cc4CC[C@H]3[C@@H]1C[C@@H](O)[C@@H]2O
inactive: activity change, negative = inhibition [1] 4.45% | activity change, negative = inhibition [2] -30% | activity, negative = inhibition [3] 11.5% | Potency [4] > 20.6 µM

COC(=O)CSc1nc2c(c(=O)n(C)c(=O)n2C)n1CCC(C)C
inactive: activity change, negative = inhibition [1] 10.4% | activity change, negative = inhibition [2] -5.51% | activity, negative = inhibition [3] 6.93% | Potency [4] > 20.6 µM

CCN(CC)CCN1C(=O)C(=O)/C(=C(/O)c2c(C)[nH]c(C(=O)OC)c2C)C1c1ccc(OC)cc1 (stereo not given)
inactive: activity change, negative = inhibition [1] 9.19% | activity change, negative = inhibition [2] 8.2% | activity, negative = inhibition [3] 9.4% | Potency [4] > 20.6 µM

CC1(C)Cc2c(C#N)c(N3CCOCC3)nc(Cc3ccccc3)c2CO1
inactive: activity change, negative = inhibition [1] -20.2% | activity change, negative = inhibition [2] -28.9% | activity, negative = inhibition [3] -7.6% | Potency [4] > 20.6 µM

CCC1CC2(C)NC(=O)c3c(sc4c3CC(C)(C)OC4)N2C1=O (stereo not given)
inactive: activity change, negative = inhibition [1] -7.1% | activity change, negative = inhibition [2] -20.5% | activity, negative = inhibition [3] -10.3% | Potency [4] > 20.6 µM

N#CCCSCc1ccc(OCC(=O)O)cc1
inactive: activity change, negative = inhibition [1] 2.01% | activity change, negative = inhibition [2] -0.583% | activity, negative = inhibition [3] 0.185% | Potency [4] > 20.6 µM

c1ccc(OCc2nn3c(-c4ccccn4)nnc3s2)cc1
inactive: activity change, negative = inhibition [1] -1.82% | activity change, negative = inhibition [2] -2.83% | activity, negative = inhibition [3] 0.158% | Potency [4] > 20.6 µM

c1ccc(C2=Nn3c(nnc3-c3ccccn3)SC2)cc1
inactive: activity change, negative = inhibition [1] -4.27% | activity change, negative = inhibition [2] -8.45% | activity, negative = inhibition [3] 5.46% | Potency [4] > 20.6 µM

COc1ccc2nc(SCC(=O)O)nc(C)c2c1
inactive: activity change, negative = inhibition [1] 5.08% | activity change, negative = inhibition [2] 7.89% | activity, negative = inhibition [3] 3.73% | Potency [4] > 20.6 µM

COC(=O)CC(=O)Cc1nc(N)nc(Nc2ccc(C)c(C)c2)n1
inactive: activity change, negative = inhibition [1] 9.64% | activity change, negative = inhibition [2] -5.97% | activity, negative = inhibition [3] 1.4% | Potency [4] > 20.6 µM

CC1(C)Cc2c(c(-c3ccccc3)nc(N3CCCC3)c2C(N)=O)CO1
inactive: activity change, negative = inhibition [1] 0.989% | activity change, negative = inhibition [2] -18.8% | activity, negative = inhibition [3] 0.41% | Potency [4] > 20.6 µM

O=C(Nc1nnc(SCc2ccccc2F)s1)c1ccco1
inactive: activity change, negative = inhibition [1] -5.32% | activity change, negative = inhibition [2] 11.2% | activity, negative = inhibition [3] -4.78% | Potency [4] > 20.6 µM

COC(=O)CCc1c(C)[nH]c(=S)[nH]c1=O
inactive: activity change, negative = inhibition [1] 7.36% | activity change, negative = inhibition [2] 14.4% | activity, negative = inhibition [3] 1.45% | Potency [4] > 20.6 µM

CCCCOC(=O)c1ccc(NC(=O)CSc2nncn2C)cc1
inactive: activity change, negative = inhibition [1] 6.24% | activity change, negative = inhibition [2] 4.69% | activity, negative = inhibition [3] 4.52% | Potency [4] > 20.6 µM

COc1ccc(CN2CCC(=O)NC2=O)cc1
inactive: activity change, negative = inhibition [1] 9.75% | activity change, negative = inhibition [2] -0.653% | activity, negative = inhibition [3] 9.56% | Potency [4] > 20.6 µM

CCOc1ccc2nc(NC(NC(=O)CC)(C(=O)OC)C(F)(F)F)sc2c1 (stereo not given)
inactive: activity change, negative = inhibition [1] -9.26% | activity change, negative = inhibition [2] 8.42% | activity, negative = inhibition [3] -8.24% | Potency [4] > 20.6 µM

Oc1oc(-c2ccccc2)nc1C=NCc1ccncc1
inactive: activity change, negative = inhibition [1] 1.8% | activity change, negative = inhibition [2] -8.61% | activity, negative = inhibition [3] 22.7% | Potency [4] > 20.6 µM

Cc1cccc(N2C(=O)CC(N3CCN(Cc4ccc(Cl)cc4)CC3)C2=O)c1 (stereo not given)
inactive: activity change, negative = inhibition [1] 1.23% | activity change, negative = inhibition [2] 6.12% | activity, negative = inhibition [3] 1.94% | Potency [4] > 20.6 µM

CCCCSc1nc(O)c(C2OC(=O)c3c2ccc(OC)c3OC)c(=O)n1C (stereo not given)
inactive: activity change, negative = inhibition [1] -4.1% | activity change, negative = inhibition [2] 1.82% | activity, negative = inhibition [3] -7.44% | Potency [4] > 20.6 µM
